For experiment [1], the system named is Klebsiella pneumoniae. The settings on record: Concentration 32 ug.mL-1;; ASSAY_TEST Inhibition of Bacterial Growth; detection method Absorption (OD600); MEDIA CAMHB; plate type 384well; NBS; CORNING #3640; time 18 hr.
In experiment [2] the test system is Candida albicans. The settings on record: Concentration 32 ug.mL-1; ASSAY_TEST Inhibition of Fungal Growth; detection method Absorption (OD530).
Experiment [3] deals with Cryptococcus neoformans. The conditions noted are these: Concentration 32 ug.mL-1; ASSAY_TEST Inhibition of Fungal Growth; detection method Resazurin; Absorption (OD600-OD570); plate type 384well; NBS; CORNING #3640. For orientation: Resazurin is reduced to fluorescent resorufin, in cell work by metabolically active cells.

Measured potencies and affinities stand elsewhere.

Usually Inhibition stands for the change of the read-out against control, counted positive when it falls. For the compound `CN(C(=O)Cn1nc2nc(Nc3ccc(F)cc3)ccn2c1=O)c1ccccc1`, the Inhibition is 8.25% in experiment [1], 3.9% in experiment [2] and -4.67% in experiment [3].

Take `Cc1ccc(-c2cc3c4nnc(SCC(=O)Nc5cccc(Cl)c5C)n4ccn3n2)cc1`: the Inhibition is on record as -0.41% in experiment [1], 0.76% in experiment [2] and -8.53% in experiment [3].

For `CSc1cccc(NC(=O)Cn2nc3ccc(-c4ccccc4)nn3c2=O)c1`, the figures for the Inhibition in experiment [1], in experiment [2] and in experiment [3] were -3.17%, 3.96% and -8.45%, respectively.

On to `COc1ccc(NC(=O)Cn2nc3nc(N4CCCCCC4)ccn3c2=O)cc1Cl`, for which the figures for the Inhibition in experiment [1], in experiment [2] and in experiment [3] were 8.5%, 2.73% and -7.14%, respectively.

As to `COc1cccc(-n2ccn3c(SCC(=O)NCc4ccco4)nnc3c2=O)c1`, the Inhibition in experiment [1] is recorded as 16.06%; in experiment [2], 4.76%; in experiment [3], -13.76%.

With `Cc1ccccc1CSc1nnc2c(=O)n(-c3ccc(F)cc3)ccn12`, the Inhibition in experiment [1] is 9.44%; in experiment [2] it was 1.51%; in experiment [3], -10.33%.

As for `CCOc1ccc(-n2ccn3c(SCC(=O)c4cccc(OC)c4)nnc3c2=O)cc1`, the Inhibition in experiment [1] is listed as 9.6%; in experiment [2], 2.55%; in experiment [3], -9.06%.

With `CCOC(=O)c1cccc(NC(=O)Cn2nc3c(Oc4cccc(C)c4C)nccn3c2=O)c1`, the Inhibition in experiment [1] is on record as -1.37%; in experiment [2], -0.11%; in experiment [3], -1.74%.

For `COc1ccccc1-n1ccn2c(SCC(=O)Nc3ccc(C)cc3C)nnc2c1=O`, the figures for the Inhibition in experiment [1], in experiment [2] and in experiment [3] were 11.64%, 2.45% and -10.8%, respectively.

Take `COc1ccc(N(Cc2ccccc2F)S(=O)(=O)c2ccc3nnc(C)n3c2)cc1`: the figures for the Inhibition in experiment [1], in experiment [2] and in experiment [3] were 4.15%, -0.01% and -2.71%, respectively.

As to `COC(=O)c1ccc(CN(c2cccc(F)c2)S(=O)(=O)c2ccc3nncn3c2)o1`, the Inhibition is 8.3% in experiment [1], 2.51% in experiment [2] and -7.35% in experiment [3].

As to `Cc1ccc(NC(=O)Cn2nc3ccc(SC(C)C)nn3c2=O)cc1F`, the Inhibition is 6.4% in experiment [1], 5.51% in experiment [2] and -6.87% in experiment [3].

Take `COc1ccccc1NC(=O)Cn1nc2c(Sc3ccccc3)nccn2c1=O`: the Inhibition in experiment [1] is on record as -2.04%; in experiment [2] it was 1.31%; in experiment [3] it was -4.93%.

Take `COc1cccc(CN(c2ccc(F)c(F)c2)S(=O)(=O)c2cccn3c(C)nnc23)c1`: the results for the Inhibition in experiment [1], in experiment [2] and in experiment [3] were 13.94%, -0.28% and -8.71%, respectively.

Take `Cc1ccc(Oc2nccn3c(=O)n(CC(=O)N4CCN(c5ccccc5F)CC4)nc23)cc1`: the values for the Inhibition in experiment [1], in experiment [2] and in experiment [3] were 13.64%, -0.66% and -23.01%, respectively.

As to `CC(C)c1ccc(CNC(=O)CCc2nnc3c(N4CCCCC4)nc4ccccc4n23)cc1`, the Inhibition in experiment [1] was 8.5%; in experiment [2] it was 0.52%; in experiment [3] it was -24.76%.

Consider `CCC(C)NC(=O)Cn1nc2n(CCC(C)C)c(=O)c3sccc3n2c1=O` (stereo unspecified), for which the Inhibition is on record as 0.17% in experiment [1], -2.39% in experiment [2] and -17.2% in experiment [3].

As to `Cc1ccc(C)c(Cn2nc3ccc(-c4ccc(C)c(C)c4)nn3c2=O)c1`, the figures for the Inhibition in experiment [1], in experiment [2] and in experiment [3] were 12.73%, 1.53% and -14.79%, respectively.

Consider `Cc1cccc(Oc2nccn3c(=O)n(CC(=O)Nc4ccccc4C(F)(F)F)nc23)c1C`, for which the Inhibition in experiment [1] is on record as 10.49%; in experiment [2], -0.97%; in experiment [3] it was -7.67%.

As to `Cc1cc2nn(CC(=O)N3CCCc4ccccc43)c(=O)n2c(Nc2ccc(F)cc2)n1`, the Inhibition was 10.84% in experiment [1], 1.07% in experiment [2] and -3.85% in experiment [3].

As for `O=C(Cn1nc2c(SC3CCCCC3)nccn2c1=O)Nc1ccc(F)cc1`, the Inhibition is recorded as 10.22% in experiment [1], 0.1% in experiment [2] and -30.85% in experiment [3].

With `CSc1cccc(NC(=O)Cn2c(=O)c3nnc(C)n3c3ccccc32)c1`, the Inhibition in experiment [1] was 4.53%; in experiment [2], 4.76%; in experiment [3] it was -2.25%.

As to `N#Cc1cccc(NC(=O)Cn2nc3c4cc(-c5ccc(Cl)cc5)nn4ccn3c2=O)c1`, the results for the Inhibition in experiment [1], in experiment [2] and in experiment [3] were 3.5%, 20.48% and -13.1%, respectively.

Consider `Cc1ccc(NC(=O)Cn2nc3c(SC4CCCCC4)nccn3c2=O)cc1F`, for which the Inhibition in experiment [1] is recorded as 13.26%; in experiment [2], -0.51%; in experiment [3], -26.18%.

Take `Cc1ccc(NC(=O)Cn2nc3ccc(SC(C)(C)C)nn3c2=O)c(Cl)c1`: the Inhibition is reported as 7.92% in experiment [1], 7.14% in experiment [2] and -20.56% in experiment [3].

On to `O=c1c2sccc2n2c(=O)n(Cc3cccc(C(F)(F)F)c3)nc2n1Cc1cccs1`, for which the values for the Inhibition in experiment [1], in experiment [2] and in experiment [3] were 15.22%, 35.9% and -33.79%, respectively.

For the compound `Cc1ccc(NC(=O)Cn2nc3c(N4CCCC4)nccn3c2=O)cc1Cl`, the figures for the Inhibition in experiment [1], in experiment [2] and in experiment [3] were 13.96%, 0.98% and -21.34%, respectively.

Consider `Cc1nnc2ccc(S(=O)(=O)N(Cc3ccc(F)cc3)c3ccc4c(c3)OCO4)cn12`, for which the Inhibition in experiment [1] is 13.79%; in experiment [2], 1.73%; in experiment [3], -7.24%.

As to `COc1cccc(CN(c2ccc(C(C)C)cc2)S(=O)(=O)c2cccn3cnnc23)c1`, the Inhibition in experiment [1] is on record as 13.52%; in experiment [2], 10.84%; in experiment [3] it was -11.09%.

As to `COc1ccc(Cl)cc1NC(=O)Cn1nc2c3cc(-c4ccc(C)c(C)c4)nn3ccn2c1=O`, the Inhibition in experiment [1] is reported as -20.97%; in experiment [2], 12.28%; in experiment [3] it was -11.29%.

For the compound `O=C(CSc1nnc2c(=O)n(-c3ccc(F)c(F)c3)ccn12)c1c[nH]c2ccccc12`, the Inhibition in experiment [1] is listed as 5.97%; in experiment [2], 22.97%; in experiment [3], -8.04%.

Consider `Cc1cc(C)cc(NC(=O)Cn2nc3ccc(SC(C)(C)C)nn3c2=O)c1`, for which the Inhibition in experiment [1] is 7.43%; in experiment [2] it was 7%; in experiment [3], -18.29%.

Values taken from ChEMBL document CHEMBL4513146, “CO-ADD screening of Karazin Kharkiv National University (Ukraine) compounds”.
